Data as given in PubChem BioAssay AID1159580 (chemical genetic matrix, 2015).
Hit rate of the full screen: of about 5,500 compounds, about 2,000 (36%) were called active. Not shown: some 18% with an inconclusive outcome. No stated cut-off is given here; in the data, active means normalized growth mostly below about 0.91 (no sharp cut-off); inconclusive means no clear call, values can overlap the other calls; inactive means mostly above about 0.92. This is one part of the list.

Test: chemical genetic growth profiling, strain panel (AID 1159580);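 further: tested at 20 µM; growth read once vehicle control cultures reached saturation at 30 °C; 1 = growth at the plate median or of vehicle wells; lower values mean less growth of the strain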
Conditions: growth OD
[1] = S. cerevisiae deletion strains, locus YAL013W, strain DEP1, active compounds read low
[2] = S. cerevisiae deletion strains, locus YBR229C, strain ROT2, active compounds read low
[3] = S. cerevisiae deletion strains, locus YDL101C, strain DUN1, active compounds read low
[4] = S. cerevisiae deletion strains, locus YDR150W, strain NUM1, active compounds read low
[5] = S. cerevisiae deletion strains, locus YEL061C, strain CIN8, active compounds read low
[6] = S. cerevisiae deletion strains, locus YGR078C, strain PAC10, active compounds read low
[7] = S. cerevisiae deletion strains, locus YHR030C, strain SLT2, active compounds read low
[8] = S. cerevisiae deletion strains, locus YHR087W, strain rtc3, active compounds read low
[9] = S. cerevisiae deletion strains, locus YJR043C, strain POL32, active compounds read low
[10] = S. cerevisiae deletion strains, locus YJR075W, strain HOC1, active compounds read low
[11] = S. cerevisiae deletion strains, locus YLR039C, strain RIC1, active compounds read low
[12] = S. cerevisiae deletion strains, locus YLR058C, strain SHM2 (second series), active compounds read low
[13] = S. cerevisiae deletion strains, locus YLR085C, strain ARP6, active compounds read low
[14] = S. cerevisiae deletion strains, locus YLR262C, strain YPT6, active compounds read low
[15] = S. cerevisiae deletion strains, locus YML094W, strain GIM5, active compounds read low
[16] = S. cerevisiae deletion strains, locus YMR219W, strain ESC1, active compounds read low
[17] = S. cerevisiae deletion strains, locus YMR263W, strain SAP30, active compounds read low
[18] = S. cerevisiae deletion strains, locus YMR307W, strain GAS1, active compounds read low
[19] = S. cerevisiae deletion strains, locus YNL153C, strain GIM3, active compounds read low
[20] = S. cerevisiae deletion strains, locus YNL298W, strain CLA4 (second series), active compounds read low
[21] = S. cerevisiae deletion strains, locus YNL322C, strain KRE1, active compounds read low
[22] = S. cerevisiae deletion strains, locus YNR030W, strain Alg12, active compounds read low
[23] = S. cerevisiae deletion strains, locus YPL055C, strain LGE1, active compounds read low
[24] = S. cerevisiae deletion strains, locus YPL241C, strain CIN2, active compounds read low
[25] = S. cerevisiae deletion strains, locus YPR135W, strain CTF4, active compounds read low
[26] = S. cerevisiae deletion strains, locus YAR019C, strain CDC15, active compounds read low
[27] = S. cerevisiae deletion strains, locus YBL105C, strain PKC1, active compounds read low
[28] = S. cerevisiae deletion strains, locus YBR135W, strain CKS1, active compounds read low
[29] = S. cerevisiae deletion strains, locus YBR136W, strain MEC1, active compounds read low
[30] = S. cerevisiae deletion strains, locus YBR160W, strain CDC28, active compounds read low
[31] = S. cerevisiae deletion strains, locus YDL017W, strain CDC7, active compounds read low
[32] = S. cerevisiae deletion strains, locus YDL028C, strain MPS1, active compounds read low
[33] = S. cerevisiae deletion strains, locus YDL108W, strain KIN28, active compounds read low
[34] = S. cerevisiae deletion strains, locus YDL132W, strain cdc53, active compounds read low
[35] = S. cerevisiae deletion strains, locus YDL214C, strain PRR2, active compounds read low
[36] = S. cerevisiae deletion strains, locus YDR052C, strain DBF4, active compounds read low
[37] = S. cerevisiae deletion strains, locus YDR054C, strain cdc34, active compounds read low
[38] = S. cerevisiae deletion strains, locus YDR226W, strain ADK1, active compounds read low
[39] = S. cerevisiae deletion strains, locus YDR477W, strain SNF1, active compounds read low
[40] = S. cerevisiae deletion strains, locus YER123W, strain YCK3, active compounds read low
[41] = S. cerevisiae deletion strains, locus YER133W, strain GLC7, active compounds read low
[42] = S. cerevisiae deletion strains, locus YFL009W, strain cdc4, active compounds read low
[43] = S. cerevisiae deletion strains, locus YFL029C, strain CAK1, active compounds read low
[44] = S. cerevisiae deletion strains, locus YFR003C, strain YPI1, active compounds read low
[45] = S. cerevisiae deletion strains, locus YFR019W, strain FAB1, active compounds read low
[46] = S. cerevisiae deletion strains, locus YFR028C, strain CDC14, active compounds read low
[47] = S. cerevisiae deletion strains, locus YGR040W, strain KSS1, active compounds read low
[48] = S. cerevisiae deletion strains, locus YGR052W, strain FMP48, active compounds read low
[49] = S. cerevisiae deletion strains, locus YGR092W, strain DBF2, active compounds read low
[50] = S. cerevisiae deletion strains, locus YHR079C, strain IRE1, active compounds read low
[51] = S. cerevisiae deletion strains, locus YHR082C, strain KSP1, active compounds read low
[52] = S. cerevisiae deletion strains, locus YHR205W, strain SCH9, active compounds read low
[53] = S. cerevisiae deletion strains, locus YIL147C, strain SLN1, active compounds read low
[54] = S. cerevisiae deletion strains, locus YJL095W, strain BCK1, active compounds read low
[55] = S. cerevisiae deletion strains, locus YJL128C, strain PBS2, active compounds read low
[56] = S. cerevisiae deletion strains, locus YJL157C, strain FAR1, active compounds read low
[57] = S. cerevisiae deletion strains, locus YJR016C, strain ILV3, active compounds read low
[58] = S. cerevisiae deletion strains, locus YJR066W, strain TOR1 (second series), active compounds read low
[59] = S. cerevisiae deletion strains, locus YJR066W, strain TOR1, active compounds read low
[60] = S. cerevisiae deletion strains, locus YKL048C, strain ELM1, active compounds read low
[61] = S. cerevisiae deletion strains, locus YKL067W, strain YNK1, active compounds read low
[62] = S. cerevisiae deletion strains, locus YKL101W, strain HSL1, active compounds read low
[63] = S. cerevisiae deletion strains, locus YKL193C, strain SDS22, active compounds read low
[64] = S. cerevisiae deletion strains, locus YKL203C, strain TOR2, active compounds read low
[65] = S. cerevisiae deletion strains, locus YLR113W, strain HOG1, active compounds read low
[66] = S. cerevisiae deletion strains, locus YLR133W, strain CKI1, active compounds read low
[67] = S. cerevisiae deletion strains, locus YLR403W, strain SFP1, active compounds read low
[68] = S. cerevisiae deletion strains, locus YML070W, strain DAK1, active compounds read low
[69] = S. cerevisiae deletion strains, locus YMR001C, strain CDC5, active compounds read low
[70] = S. cerevisiae deletion strains, locus YMR205C, strain PFK2 (second series), active compounds read low
[71] = S. cerevisiae deletion strains, locus YMR277W, strain FCP1, active compounds read low
[72] = S. cerevisiae deletion strains, locus YNL006W, strain LST8, active compounds read low
[73] = S. cerevisiae deletion strains, locus YNL020C, strain ARK1, active compounds read low
[74] = S. cerevisiae deletion strains, locus YNL161W, strain CBK1, active compounds read low
[75] = S. cerevisiae deletion strains, locus YNL183C, strain NPR1, active compounds read low
[76] = S. cerevisiae deletion strains, locus YNL207W, strain RIO2, active compounds read low
[77] = S. cerevisiae deletion strains, locus YNL222W, strain SSU72, active compounds read low
[78] = S. cerevisiae deletion strains, locus YNL307C, strain MCK1 (second series), active compounds read low
[79] = S. cerevisiae deletion strains, locus YOL078W, strain AVO1, active compounds read low
[80] = S. cerevisiae deletion strains, locus YOL136C, strain PFK27, active compounds read low
[81] = S. cerevisiae deletion strains, locus YOR061W, strain CKA2, active compounds read low
[82] = S. cerevisiae deletion strains, locus YOR119C, strain RIO1, active compounds read low
[83] = S. cerevisiae deletion strains, locus YOR231W, strain MKK1, active compounds read low
[84] = S. cerevisiae deletion strains, locus YOR329C, strain SCD5, active compounds read low
[85] = S. cerevisiae deletion strains, locus YPL031C, strain PHO85, active compounds read low
[86] = S. cerevisiae deletion strains, locus YPL153C, strain RAD53, active compounds read low
[87] = S. cerevisiae deletion strains, locus YPL204W, strain HRR25, active compounds read low
[88] = S. cerevisiae deletion strains, locus YPL209C, strain IPL1, active compounds read low
[89] = S. cerevisiae deletion strains, locus YPL256C, strain CLN2, active compounds read low
[90] = S. cerevisiae deletion strains, locus YPR025C, strain CCL1, active compounds read low
[91] = S. cerevisiae deletion strains, locus YPR106W, strain ISR1, active compounds read low
[92] = S. cerevisiae deletion strains, locus YPR111W, strain DBF20, active compounds read low
[93] = S. cerevisiae deletion strains, strain NNK1, active compounds read low
[94] = S. cerevisiae deletion strains, strain TSCII, active compounds read low

Measured: normalized growth

N/C(=N/O)c1cnccc1C(F)(F)F
inactive: [1] 0.987 | [2] 1.01 | [3] 1.01 | S. cerevisiae deletion strains, locus YDL134C, strain PPH21, active compounds read low 0.999 | [4] 0.986 | [5] 0.998 | [6] 0.994 | [7] 0.978 | [8] 0.986 | S. cerevisiae deletion strains, locus YJL187C, strain SWE1, active compounds read low 0.991 | [9] 0.993 | [10] 0.993 | S. cerevisiae deletion strains, locus YKL190W, strain CNB1, active compounds read low 0.997 | [11] 1.04 | [12] 0.993 | [13] 0.976 | [14] 0.99 | [15] 1.05 | [16] 0.996 | [17] 0.977 | [18] 0.958 | [19] 1.01 | [20] 0.996 | [21] 1 | [22] 0.999 | [23] 0.989 | [24] 1.03 | [25] 1.01

FC(F)(F)c1ccncc1-c1nc(-c2ccc(Cl)cc2)cs1
active: [7] 0.78 | [65] 0.686 | [89] 0.682
inactive: [26] 0.982 | [27] 0.984 | [28] 0.98 | [29] 0.982 | [30] 0.985 | [31] 0.991 | [32] 0.978 | [3] 0.97 | [33] 0.984 | [34] 0.973 | [35] 0.914 | [36] 0.989 | [37] 0.979 | [38] 0.979 | [39] 0.949 | [40] 0.852 | [41] 0.936 | [42] 0.981 | [43] 0.977 | [44] 0.985 | [45] 0.887 | [46] 0.976 | [47] 0.923 | [48] 0.869 | [49] 0.933 | [50] 0.775 | [51] 1 | [52] 0.894 | [53] 0.987 | [54] 0.759 | [55] 0.896 | [56] 0.927 | [57] 0.979 | [58] 0.937 | [59] 1.01 | [60] 0.955 | [61] 0.922 | [62] 0.919 | [63] 0.986 | [64] 1.01 | [66] 0.911 | [67] 0.934 | [68] 0.878 | [69] 0.986 | [70] 0.905 | [71] 0.962 | [72] 0.99 | [73] 0.906 | [74] 0.971 | [75] 0.774 | [76] 0.987 | [77] 0.98 | [78] 0.922 | [79] 0.972 | [80] 0.868 | [81] 0.933 | [82] 0.975 | [83] 0.766 | [84] 0.981 | [85] 0.917 | [86] 0.917 | [87] 0.908 | [88] 0.987 | [90] 0.988 | [91] 0.956 | [92] 0.949 | [93] 0.942 | [94] 0.972

Cn1ncc(-c2nc(-c3ccc(Cl)cc3)cs2)c1N
active: [7] 0.687 | [67] 0.651 | [89] 0.859
inactive: [26] 0.933 | [27] 0.931 | [28] 0.935 | [29] 0.933 | [30] 0.939 | [31] 0.935 | [32] 0.94 | [3] 0.961 | [33] 0.936 | [34] 0.931 | [35] 0.904 | [36] 0.935 | [37] 0.91 | [38] 0.925 | [39] 0.785 | [40] 0.921 | [41] 0.75 | [42] 0.935 | [43] 0.942 | [44] 0.943 | [45] 0.95 | [46] 0.922 | [47] 0.785 | [48] 0.854 | [49] 0.781 | [50] 0.822 | [51] 0.897 | [52] 0.798 | [53] 0.936 | [54] 0.729 | [55] 0.987 | [56] 0.879 | [57] 0.934 | [58] 0.8 | [59] 0.78 | [60] 0.95 | [61] 0.932 | [62] 0.947 | [63] 0.924 | [64] 0.817 | [65] 0.906 | [66] 0.886 | [68] 0.91 | [69] 0.914 | [70] 0.917 | [71] 0.914 | [72] 0.95 | [73] 0.897 | [74] 0.93 | [75] 0.892 | [76] 0.916 | [77] 0.934 | [78] 0.899 | [79] 0.934 | [80] 0.939 | [81] 0.874 | [82] 0.803 | [83] 0.96 | [84] 0.944 | [85] 0.74 | [86] 0.776 | [87] 0.774 | [88] 0.938 | [90] 0.944 | [91] 0.955 | [92] 0.959 | [93] 0.966 | [94] 0.933

Cc1c(-c2csc(-c3ccc(Cl)cc3)n2)sc2ccc(Cl)cc12
inactive: [1] 1.03 | [2] 1.03 | [3] 1.05 | [4] 1.01 | [5] 0.996 | [6] 1.04 | S. cerevisiae deletion strains, locus YGR229C, strain SMI1, active compounds read low 1.03 | [7] 1.07 | [8] 1.03 | [9] 1.04 | [10] 1.02 | [11] 1.07 | [12] 1.05 | [13] 1.05 | [14] 1.09 | [15] 1.04 | [16] 1.04 | [17] 1.02 | [18] 1.07 | [19] 1.02 | [20] 1.09 | [21] 1.04 | [22] 1.04 | S. cerevisiae deletion strains, locus YOL006C, strain TOP1, active compounds read low 1.1 | [23] 0.999 | [24] 1.03 | [25] 1.07 | S. cerevisiae strains, strain wild type, active compounds read low 1.04
